High-throughput results from PubChem BioAssay.
VHR inh color: VHR1 phosphatase inhibitors, primary screen, biochemical, colorimetric, HTS | Dual specificity protein phosphatase 3 (Homo sapiens), P51452 | inhibition, % at 20 µM | recombinant VHR phosphatase, colorimetric substrate read-out | actives 0.7% (n = 50,000); in the data active = inhibition above about 60%
Target sequence (P51452 whole entry, looked up): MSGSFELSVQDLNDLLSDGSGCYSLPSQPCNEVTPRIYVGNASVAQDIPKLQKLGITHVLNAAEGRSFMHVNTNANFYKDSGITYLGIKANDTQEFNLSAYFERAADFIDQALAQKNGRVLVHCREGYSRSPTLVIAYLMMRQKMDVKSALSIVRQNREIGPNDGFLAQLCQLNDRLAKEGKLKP
Hits are given with their value; – = inactive. This excerpt belongs to a sample that is enriched for hits.

SMILES | VHR inh color
Oc1ccc(C2Nc3ccc4ccccc4c3C3C=CCC32)cc1 (stereo not drawn) | 76.5
O=[N+]([O-])c1cccc(N/N=C/c2ccc(O)cc2O)c1 | –
O=C1NC(=S)N(c2ccccc2)C(=O)/C1=C/c1ccc(-c2ccc(Cl)c(C(=O)O)c2)o1 | –
COc1ccccc1C/C(N)=N/OC(=O)c1ccco1 | 96.4
Cn1c(=O)c2c(nc(Sc3nc4ccccc4n3Cc3ccccc3)n2C)n(C)c1=O | –
COC(=O)c1cc(O)cc(S(=O)(=O)c2ccc(C)cc2)c1O | –
CC(=O)Oc1cccc2c1C(=O)c1ccccc1C2=O | –
OCCN(CCO)c1ccc(C(c2ccc(Cl)cc2)c2ccc(N(CCO)CCO)cc2)cc1 | –
Cc1cc(=O)oc2cc(OCC(=O)c3ccc(Cl)cc3)c(Cl)cc12 | –
COc1ccc(C(=O)N2CC3(CCCC3)c3ccccc3C2C)cc1OC (stereo not drawn) | –
Cc1ccc(-c2cc(C(=O)N/N=C/c3ccc(Br)cc3)[nH]n2)cc1 | –
CC1=C(C(=O)OC(C)C)C(c2cc(Br)ccc2F)CC(=O)N1 (stereo not drawn) | 102
CCOC(=O)c1c(NC(=O)C2C3CCC(O3)C2C(=O)O)sc2c1CCC(CC)C2 (stereo not drawn) | –
O=C(O)C1C2CCC(O2)C1C(=O)NCc1cccs1 (stereo not drawn) | –
COc1ccc(-c2csc(Nc3ccc(N)cc3)n2)cc1OC | 90.1
CN(C)c1cc(N/N=C/C=C/c2ccccc2)nc(N(C)C)n1 | –
CCn1c(O)c(N=NC(=O)c2ccccc2Cl)c2ccccc21 | –
Cc1ccccc1/C=C1\C(=O)NC(=S)N(c2cccc(Br)c2)C1=O | –
O=C1NC(=S)N(c2ccccc2)C(=O)/C1=C/c1ccc(O)c(Cl)c1 | –
CC(C)CNC(=O)CCCOc1ccc(Cl)cc1Cl | –
O=C1NC(=S)N(c2ccc(F)cc2)C(=O)/C1=C/c1ccc(-c2cccc(C(=O)O)c2)o1 | 86
O=C1C=C/C(=N\S(=O)(=O)c2ccccc2)C=C1Cl | –
Cc1ccc(C)n1-c1ccc(O)c(C(=O)O)c1 | –
O=C(Nc1cccc2ccccc12)C1C2CCC3C(CCC21)C3(Cl)Cl (stereo not drawn) | –
Cc1ccc(S(=O)(=O)C/N=C(/NC(=S)Nn2cnnc2)c2ccccc2)cc1 | –
SMILES | VHR inh color
O=C1C(Cl)=CC(=NS(=O)(=O)c2ccccc2)C=C1Br | 72
CC1=C(C(=O)Nc2cc(Cl)ccc2C)C(c2ccccc2Br)NC(=S)N1 (stereo not drawn) | –
CCOc1ccc(Nc2nc(-c3ccccn3)cs2)cc1 | –
O=C(O)/C=C/c1ccc(-c2ccc(Cl)c(Cl)c2)o1 | –
S=C(S)N(CCN(Cc1cccs1)C(=S)S)Cc1cccs1 | 97.8
Cc1ccc(-c2ccc(OCC(=O)Nc3ccc(S(=O)(=O)Nc4onc(C)c4C)cc3)cc2)cc1 | –
N#C/C(=C\c1ccc(-c2cccc(C(F)(F)F)c2)o1)C(N)=O | –
CCOc1ccc(N2C(=O)CC(N3CCC(C(N)=O)CC3)C2=O)cc1 (stereo not drawn) | –
O=C(/C=C/c1ccco1)/C=C/c1ccc(-c2ccc(Cl)c(Cl)c2)o1 | 88.7
COc1ccc(/C=C2\C(=O)NC(=O)N(c3cccc(Br)c3)C2=O)c(C)c1 | –
COc1ccc(Cc2nc3ccccc3c(=O)n2/N=C/c2cccs2)cc1OC | –
O=C(COc1ccc(Cl)cc1Cl)OCc1ccccc1 | –
COC(=O)c1ccc(COc2cc3oc(=O)cc(-c4ccccc4)c3cc2Cl)cc1 | 97.9
COC(=O)C1=C(C)NC(=O)CC1c1ccccc1C(F)(F)F (stereo not drawn) | –
Cc1cc(NC(=O)c2sc3cc(F)ccc3c2Cl)no1 | –
CCOc1ccc(N2C(=O)NC(=O)/C(=C\c3ccc(I)o3)C2=O)cc1 | –
Cc1ccc(C)n1-c1ccc(C(=O)NN)c(Cl)c1 | 90.1
CC(=O)NC1=NC(=O)/C(=C\c2ccc(Br)o2)S1 | 81.3
COC(=O)C1=C(C)NC(C)=C(C(=O)OC)C1c1cccc(Br)c1 | –
Cc1cc(=O)oc2cc(OCc3ccc(F)cc3)c(Cl)cc12 | –
CCOc1ccc(Nc2nc(-c3c(C)nc4cc(C)ccn34)cs2)cc1 | 88.3
CC(=O)NC1=NC(=O)/C(=C\c2ccc(-c3ccc(C(=O)O)cc3)o2)S1 | –
COC(=O)c1ccc(/C=N/NC(=O)c2n[nH]c3c2CCC3)cc1 | –
CC1=C(C(=O)OCc2ccccc2)C(c2ccc(F)c(Br)c2)CC(=O)N1 (stereo not drawn) | –
COc1ccc(-c2csc(-c3nc(-c4ccc(OC)c(OC)c4)cs3)n2)cc1OC | –
SMILES | VHR inh color
Cc1ccc(OCCNC(=O)c2cccc3ccccc23)cc1C | –
COc1ccc(Br)cc1C(=O)Nc1cccc(-c2nc3ncccc3o2)c1C | –
C=CCc1cc(/C=C2\C(=O)NC(=S)N(c3cccc(Br)c3)C2=O)cc(OC)c1O | 77.4
C=CCc1cc(/C=C2/C(=O)NC(=O)N(c3cccc(C)c3)C2=O)cc(OC)c1O | –
CC1(C(=O)NCc2cccs2)CC1(Br)Br (stereo not drawn) | –
COc1cccc(-c2cc(C(=O)Nc3nn[nH]n3)c3ccccc3n2)c1 | –
O=C(O)c1ccc(NC(=O)c2cccs2)c(NC(=O)c2cccs2)c1 | –
Brc1ccc(OCCOc2ccc(/C=N/n3cnnc3)cc2)cc1 | 114.5
CN1C(=O)NC(=O)/C(=C/c2ccc(-c3ccc(C(=O)O)cc3)o2)C1=O | –
CCOCCOC(=O)C1=C(C)NC2=C(C(=O)CC(C)(C)C2)C1c1cccc(Cl)c1Cl (stereo not drawn) | –
O=C1/C(=C/c2ccco2)N2CCC1CC2 | –
O=C1NC(=S)N(c2ccccc2F)C(=O)/C1=C/c1ccc(I)o1 | 85.5
CCOc1c(/C=C(\C#N)C(N)=O)c2ccccc2n1-c1c(Cl)cccc1Cl | –
CC1=C(C(=O)OC2CCCC2)C(c2ccc(Br)cc2)NC(=O)N1 (stereo not drawn) | –
CCC12CC3CC(C1)CC(C(=O)N/N=C1/CN4CCC1CC4)(C3)C2 | –
CCOc1ccc(N2C(=O)/C(=C/c3ccc(C)o3)C(=O)NC2=S)cc1 | –
Oc1ccccc1/C=N/Nc1nc(N2CCCC2)nc(N2CCCC2)n1 | –
C/C(=N\NC(=O)c1cc(C)[nH]n1)c1ccc(Br)cc1 | –
CC(C)(C)C1CCC(C(=O)N/N=C/c2cc([N+](=O)[O-])ccc2O)CC1 (stereo not drawn) | –
CC1=C(C(=O)OC(C)C)C(c2ccc(Br)cc2)C2=C(CC(c3ccc(Cl)cc3)CC2=O)N1 (stereo not drawn) | –
CCNC(=O)c1ccc(Cl)cc1Cl | –
CCOC(=O)c1c(NC(=O)c2ccco2)sc2c1CCC(CC)C2 (stereo not drawn) | 73.3
CCC(CO)N=Cc1c(O)n(-c2c(Cl)cccc2Cl)c2ccccc12 (stereo not drawn) | 97.5
CC(=O)C1=C(O)C(=O)N(CC2CCCO2)C1c1ccccc1F (stereo not drawn) | –
COc1ccc(CNC(=O)C(=O)NCc2ccc(C)cc2)cc1 | –
SMILES | VHR inh color
Cc1ccc(-c2csc(Nc3ccc(O)cc3)n2)c(C)c1 | –
CC1=C/C(=N/S(=O)(=O)c2ccc(C)cc2)C=C(Cl)C1=O | –
CCOc1ccc(N2C(=O)CC(N3CCCCC3)C2=O)cc1 (stereo not drawn) | 102
COc1ccc(C(=O)Nc2ccccc2C(=O)NC(C(=O)N2CCOCC2)C(C)C)cc1 (stereo not drawn) | –
O=C(c1ccc([N+](=O)[O-])cc1)N1CCN(Cc2cccc(Oc3ccccc3)c2)CC1 | –
Cc1cc(OCCN2CCCC2)ccc1Cl | –
Cc1cc(=O)oc2cc(OC/C(=N\O)c3ccc(Cl)cc3)c(Cl)cc12 | 106.5
O=S(=O)(N/N=C/c1ccc2ccccc2c1)c1ccc(Cl)cc1 | –
COc1cc(/C=C2\C(=O)NC(=S)N(c3cccc(Br)c3)C2=O)cc(Cl)c1O | –
Cc1nc2cc(-c3ccccc3)[nH]n2c(=O)c1Cl | –
